# Source: the supplement of paper PMC6555819
# Key:
# Assay in all cases: PBM binding z-score (relative to random genomic background probes); higher = stronger binding; sequences stand for … in GC…GCGATTGACAGCGTAGAATGAAGG
# [1] = system: FXR:RXRa (NR concentration 270 nM, RXRa partner concentration 90 nM)
# Outline: (§1)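 The probes on custom Agilent 4×180K protein-binding microarrays were double-stranded, with 34-nt variable regions bearing direct-repeat seeds, single-nucleotide variants, half-site ablations and random human genomic background sequences. Incubation lasted 1 h with ligand-free nuclear receptor dimers in PBS pH 7.4, 2% milk, 0.02% Triton X-100, 1 mM DTT, 0.2 mg/mL BSA and 0.4 mg/ml salmon testes DNA. Antibodies against each partner (one per run) detected bound dimers, and fluorescence scans were regression-normalized. Binding z-scores take the random background probes as reference.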
# [2] = system: LXRa:RXRa (NR concentration 270 nM, RXRa partner concentration 90 nM)
# Outline: as §1
# [3] = system: LXRa homodimer (NR concentration 270 nM)
# Outline: as §1
# [4] = system: LXRb:RXRa (NR concentration 270 nM, RXRa partner concentration 90 nM)
# Outline: as §1
# [5] = system: LXRb homodimer (NR concentration 270 nM)
# Outline: as §1
# [6] = system: PPARa:RXRa (NR concentration 270 nM, RXRa partner concentration 90 nM)
# Outline: as §1
# [7] = system: PPARg:RXRa (NR concentration 180 nM, RXRa partner concentration 90 nM)
# Outline: as §1
# [8] = system: PPARg:RXRa 270nM:90nM, anti-RXR (NR concentration 270 nM, RXRa partner concentration 90 nM)
# Outline: as §1
# [9] = system: PPARg:RXRa 30nM:10nM, anti-RXR (NR concentration 30 nM, RXRa partner concentration 10 nM)
# Outline: as §1
# [10] = system: PPARg:RXRa 90nM:30nM, anti-RXR (NR concentration 90 nM, RXRa partner concentration 30 nM)
# Outline: as §1
# [11] = system: PPARg:RXRa DBDmut IVT, anti-RXR (DBD mutation: RXRa K156A/R161A, NR concentration 270 nM, RXRa partner concentration 90 nM)
# Outline: as §1
# [12] = system: PPARg:RXRa IVT, anti-PPARg (NR concentration 270 nM, RXRa partner concentration 90 nM)
# Outline: as §1
# [13] = system: PPARg DBDmut:RXRa IVT, anti-PPARg (DBD mutation: PPARg1 K132A/R137A, NR concentration 270 nM, RXRa partner concentration 90 nM)
# Outline: as §1
# [14] = system: PPARg DBDmut IVT, anti-PPARg (DBD mutation: PPARg1 K132A/R137A, NR concentration 270 nM)
# Outline: as §1
# [15] = system: PPARg homodimer (NR concentration 180 nM)
# Outline: as §1
# [16] = system: PXR:RXRa (NR concentration 270 nM, RXRa partner concentration 90 nM)
# Outline: as §1
# [17] = system: PXR homodimer (NR concentration 270 nM)
# Outline: as §1
# [18] = system: RARa:RXR (NR concentration 270 nM, RXRa partner concentration 90 nM)
# Outline: as §1
# [19] = system: RARa homodimer (NR concentration 270 nM)
# Outline: as §1
# [20] = system: RARb:RXRa (NR concentration 270 nM, RXRa partner concentration 90 nM)
# Outline: as §1
Sequence,PBM binding z-score [1],PBM binding z-score [2],PBM binding z-score [3],PBM binding z-score [4],PBM binding z-score [5],PBM binding z-score [6],PBM binding z-score [7],PBM binding z-score [8],PBM binding z-score [9],PBM binding z-score [10],PBM binding z-score [11],PBM binding z-score [12],PBM binding z-score [13],PBM binding z-score [14],PBM binding z-score [15],PBM binding z-score [16],PBM binding z-score [17],PBM binding z-score [18],PBM binding z-score [19],PBM binding z-score [20]
CGTGAAAGTTCAACTAAGGTAACGTAAAGCACGC,6.32,6.09,4.26,3.89,1.84,4.98,3.58,4.78,1.6,3.39,-0.0451,1.86,0.513,0.603,2.63,5.31,3.52,3.81,1.22,5.19
CGAACTATGTCATCCAGGACAGTGAATACATTGA,0.102,-0.0297,0.258,0.236,0.0323,1.01,1.11,1.06,0.663,0.773,3.74,2.94,1.29,1.1,0.502,0.317,-0.051,0.733,0.52,0.805
CCTACTGGGCCAAAGATCATTGATTCCAATGCTC,-0.285,-0.527,-0.374,-0.317,-0.68,3.5,6.88,7.31,6.04,7.74,4.33,4.24,-0.277,0.286,0.269,-0.408,-0.738,-0.185,-0.399,-0.0314
ATATGTAGGTTAGCTGCGGTCATTCAGACTAGGC,1.46,5.96,4.17,2.56,0.134,2.82,3.47,3.02,0.942,2.27,6.89,6.05,1.21,1.12,0.698,3.39,0.151,1.21,0.221,1.88
CGTCCAAGGTCTAAGGTCAGTGAAGAGATGACGG,2.27,1.6,-0.0447,1.63,-0.547,3,3.03,4,2.41,3.52,0.385,1.44,-0.479,-0.374,2.23,2.21,0.498,3.2,0.608,3.71
CGTCCAAGGTCAAAGCTAGGTCAGTGAAAGCATT,7.24,5.98,2.25,4.54,1.44,5.65,4.63,5.54,1.86,4.09,3.82,4.33,0.45,-0.526,5.95,5.09,1.62,6.21,1.19,5.31
CGAACTAGGTCATTGACAGGACAGTAAATAGTAA,4.05,2.93,0.467,2.31,-0.338,4.66,7.77,6.44,3.43,5.8,8.11,7.89,2.15,1.51,1.72,1.89,0.641,2.43,-0.0635,3.81
GCTTACTGGTCAAAGGTTATAGCATGAATAGAAT,2.63,2.93,0.195,2.9,-0.146,4.95,8.22,7.6,6.04,7.95,1.14,3.37,1.09,1.11,0.856,3.18,0.438,4.53,0.553,2.54
CGATCTAGGTCAGAACAGGACAGTGAAGGATGAT,1.41,0.482,-0.161,0.206,-0.143,2.84,4.82,3.88,1.41,2.78,6.87,6.77,1.59,1.33,0.826,0.571,-0.0995,1.13,0.466,2.66
ATATGTAGGTTAGCTGGGATCATTCAGACTAGGC,0.641,0.823,0.0491,0.629,0.181,2.71,3.18,2.72,0.999,1.85,6.87,5.92,1.97,2.29,0.83,1.21,0.543,0.547,0.6,0.723
TGAATCAGGTTAAAGATCAGGGAACGTGGCGTCG,0.631,0.732,-0.19,0.221,-0.0822,3.29,4.92,5.85,5.28,6.34,2.15,3.33,0.98,0.175,0.529,0.343,-0.173,1.17,0.262,0.993
TCTAGTAGGCCAGAGGGTCACTCAAGAGGTACGG,0.984,1.06,-0.235,1.23,-0.774,3.17,4.36,5.3,4.21,5.28,3.6,4,-0.235,0.392,0.62,1.76,-0.532,2.51,-0.0158,2.37
AATACAGGTTCATCGTAGGCCAGAGTACGCACAG,3.44,4.91,1.85,2.3,0.451,3.19,1.67,1.31,0.478,0.764,0.0837,0.966,1.55,1.09,0.907,3.55,1.4,2.46,0.533,1.8
TAGCCTAGGTCATGCGCGCCAGTATAGTGTCGGC,4.7,3.47,0.451,2.36,0.289,3.98,2.68,2.89,0.197,1.79,2,3.17,0.974,0.266,2.85,1.55,-0.618,2.62,-0.473,3.74
TAGCCTAGGTCATTCAGGGGCCGGTATAGAAAGC,4.65,3.59,1.03,2.73,1.63,3.57,1.87,2.46,0.494,1.41,1.8,2.62,0.426,-0.644,1.79,2.11,-0.0709,3.04,-0.178,3.79
GCGACTGGGGCAAAGCAGGCTACCATAAGGTTGG,-0.319,-0.696,-0.699,-0.682,-0.971,0.527,0.941,0.966,-0.413,0.272,4.44,3.34,-0.239,-0.307,-0.349,-0.574,-0.689,-0.126,-1.27,0.579
AGAATAAGGTTATTAAGATCAGGGAATTGCGGTC,1.43,1.6,0.352,1.32,-0.02,2.42,1.12,1.67,0.45,1.38,2.24,1.81,1.52,0.812,1.04,1.13,0.666,1.49,1.34,1.72
CAAACTAGTTCACGAAAGGTCAAAGTCGAATGAC,6.34,7.45,7.18,6.48,2.77,5.65,4.37,5.37,2.24,4.32,2.5,3.57,1.49,0.645,5.52,6.88,5.53,7,3.03,4.89
ATATGTAGGTGACATCCGGGTCATTCAGGCTATG,2.96,2.62,0.319,2.21,0.147,5.01,6.79,5.7,2.91,5,7.69,8.07,4.09,3.49,3.11,3.52,2.13,3.62,-0.0147,2.14
CGTCCAAGGTCAAAGGTCAGTCAAGAGATGACGG,8.41,6.97,3.05,6.77,1.83,7.07,10.9,8.99,7.83,9.18,3.88,5.75,0.706,-0.299,2.8,7.08,1.81,9.03,1.5,5.97
GCTGGTAGATCAAGGTTAAGAAAGACTAAGCTAA,0.17,0.885,-0.138,0.378,-0.528,1.12,0.134,1.18,-0.00579,1,-0.391,0.232,-0.0433,-0.0207,-0.421,0.348,-0.246,0.69,0.451,0.949
TCTAGCAGGCCAGAGGGTGACTCAAGAGGTACGG,-0.401,0.0114,-0.795,-0.373,-1.42,0.54,1.05,2.1,1.99,2.19,0.764,0.183,-1.35,-1.1,-0.406,-0.274,-0.839,-0.247,-1.15,0.306
AGAATAAGGTTACCAAAGATCAGGGAAACGCTTG,1.76,5.91,0.165,2.57,-0.0188,2.93,1.84,2.41,0.732,1.67,2.55,2.26,1.2,1.13,0.8,1.03,0.338,1.61,0.942,2.57
CCAGACAGGTGAGAACGTAACTCAGCCTCGATTA,-0.0139,-0.0409,0.178,0.22,-0.463,0.136,0.444,-0.545,-0.231,-0.422,0.85,0.49,0.0295,-0.354,0.692,-0.267,0.209,-0.0422,0.428,0.192
TCTGCTACGTCAACGATGGTCAGCTAATCTGCTA,-0.231,-0.136,-0.622,-0.384,-0.541,-0.191,0.00276,0.525,1.6,1.1,0.824,-0.0517,-0.273,0.303,-1.54,-0.555,-0.856,-0.492,-1.62,-0.0266
GCGACTGGGGCCAAGCAGGTTACCATAAGGTTGG,-0.268,-0.471,-0.686,-0.129,-1.37,0.516,0.164,-0.27,-0.91,-0.642,-0.26,-0.0452,-0.943,-1.96,-0.242,-0.00892,-0.184,0.223,-1.01,1.14
ACAGACAGGTGAGTCAAGGTAACTCAGCTGGACG,1.06,-0.203,-0.155,-0.37,-0.551,0.333,0.647,-0.164,-0.257,-0.347,0.393,0.646,-0.696,-0.663,-0.248,0.238,-0.645,0.569,-0.253,0.669
CGTACTGGGCCAAAGGTCATTGATTCCAATGCTC,4.8,5.21,4.25,5.04,0.838,6.66,12.7,10.7,10.2,12.9,5.43,7,0.296,-0.116,4.18,5.73,2.15,6.41,1.62,4.54
TCTGCTAGGTCAACGATGGTCAGGTAATCTGCTA,3.43,2.96,0.163,1.53,-0.249,3.19,2.74,3.06,2.01,2.65,4.42,4.19,0.0564,-0.0875,0.216,1.61,-0.526,2.34,-0.895,3.93
